Screening results deposited in PubChem by several laboratories.
Hits are enriched below; roughly 0.51% of the tested compounds scored in any of these assays.
E coli growth-1: inhibitors of Escherichia coli growth. AID 1053175. OD600 absorbance (concentration not given with the values). OD600, 23 h; stronger effect = lower value. 330,000 tested, 0.21% active;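 active = OD600 absorbance below the run mean of sample wells minus 3.6 SD, in any replicate, cut at about 0.56 in these data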
E coli growth-2: bacterial growth inhibition, counter-screen for AddAB inhibitors | E. coli V3065 growth, OD600 absorbance, 18 h | inhibition, % at 11.9 µM | 330,000 tested, 0.27% active | AID 449728;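 active = inhibition above the campaign's mean inhibition across all tested compounds plus 3 SD, cut at about 9.9% in these data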;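 note: uninfected addAB+ strain grown without phage in ampicillin broth; 0% = DMSO wells and 100% = ciprofloxacin 0.95 µg/ml wells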
AddAB inh: less growth of phage-infected E. coli with AddAB; E. coli expressing H. pylori AddAB, absorbance growth; inhibition, % at 11.9 µM; 330,000 tested, 0.29% active; AID 435030; in the data active = inhibition above about 12%;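 note: 0% = vehicle wells of infected cells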
Tat transport: E. coli Tat transport inhibition. AID 488895. 340,000 tested, 0.036% active. inhibition, % at 10 µM. E. coli MC4100 TorA-mCherry Tat export, fluorescence;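 active = mean replicate inhibition at least 50% and at least half of replicates individually reaching 50%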;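 note: exported cargo escapes ClpAP degradation while cytoplasmic cargo is degraded and loses fluorescence; 0% = median of neutral control wells and 100% = median of NaSCN control wells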
phage Ecoli inh: E. coli growth loss with phage present. growth absorbance. inhibition, % at 11.9 µM. 360,000 tested, 0.26% active. AID 651602; in the data active = inhibition above about 11%
AddAB conf: growth loss of T4-infected E. coli expressing H. pylori AddAB, confirmed | shares compounds with AddAB inh | E. coli V3065 expressing H. pylori AddAB, T4 phage, OD; T4 phage with gene 2 nonsense mutations | inhibition, % at 11.9 µM | 880 tested, 64% active;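 active = mean inhibition above a set limit taken from the earlier primary screen, cut at about 13% in these data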;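 note: higher means less bacterial growth since AddAB block lets phage replicate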
RecBCD counter: counter-screen: growth loss of RecBCD+ E. coli with mutant T4 phage; E. coli V66 + mutant T4 phage, OD growth; inhibition, % at 11.9 µM; 880 tested, 73% active; shares compounds with AddAB inh;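 active = mean inhibition above the mean of solvent-only control wells plus 3 SD, cut at about 4% in these data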;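 note: optical density read after an 18 h incubation at 37 °C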
bact viab count: counter-screen: bacterial growth inhibition | shares compounds with AddAB inh | 880 tested, 35% active | inhibition, % at 11.9 µM | bacterial viability, absorbance (AddAB counterscreen); in the data active = inhibition above about 25%
* = called active by the depositor; i = inactive; . = no result shown.

SMILES	E coli growth-1	E coli growth-2	AddAB inh	Tat transport	phage Ecoli inh	AddAB conf	RecBCD counter	bact viab count
O=C1C=C(c2ccc(Oc3ccccc3)cc2)CC(c2ccc3c(c2)OCO3)C1 (stereo unspecified)	0.73	.	.	.	.	.	.	.
CCOC(=O)C1C2COc3cc(OC)ccc3C2N2C(=O)c3cc(C)ccc3NC(=O)[C@@]12C (stereo partly specified)	0.73	.	.	.	.	.	.	.
COc1ccc2c(c1)c1c(n2C)C2CC=C(CO)C(C1)N2C (stereo unspecified)	0.66	.	.	.	.	.	.	.
CN1CCN(C(=O)C2=C[C@@H](c3ccccc3)C[C@@H](OCc3ccc(CO)cc3)O2)CC1	.	-2	0	-11	1	.	.	.
CCN1/C(=C/C=C/c2sc3ccccc3[n+]2CC)Sc2ccccc21	.	9	13*	i	.	61*	9.1*	14
COC(=O)c1cccc(C23CC4(C2)C(CN(C)C4c2ccccc2)C3c2ccc(C(F)(F)F)cc2)c1 (stereo unspecified)	0.66	.	.	.	.	.	.	.
O=C1c2cccc3c([N+](=O)[O-])ccc(c23)C(=O)N1O	.	50*	35*	81*	44*	86*	74*	81*
COc1ccc(NC(=O)CSc2nnc3ccc(-c4ccccn4)nn23)cc1	0.69	-2	1	-7	5	.	.	.
NC1=NCC(Cc2ccccc2)N1CC1CCCCC1 (stereo unspecified)	0.68	.	.	.	.	.	.	.
C#CCOCCOCCOCCNc1nc(N2CCN(C(=O)C(CCC(=O)O)n3cc(C(N)CCCCN)nn3)CC2)nc(N2CCN(C(=O)C(CCCN=C(N)N)n3cc(C(N)C(C)CC)nn3)CC2)n1 (stereo unspecified)	0.71	.	.	.	.	.	.	.
Cc1nc2oc3c(=O)[nH]cnc3c2c2c1COC(C)(C)C2	0.68	-1	31*	0	0	-1	0	-3
C[C@@H]1Cc2c(O)c(O)cc(O)c2C(=O)O1	0.77	-2	4	2	.	.	.	.
CCC(C)C(C(=O)N1CCN(C(=O)OC(C)(C)C)CC1)n1cc(C(CO)NC(=O)OC(C)(C)C)nn1 (stereo unspecified)	0.7	.	.	.	.	.	.	.
CC(=O)Nc1ccc2nc(NC(=O)c3ccc([N+](=O)[O-])o3)sc2c1	0.62	9	15*	-12	1	41*	5.7*	12
O=C1C2C(C3CC3)N3C(=O)CN(CC4CC4)C(=O)[C@@]3(Cc3ccccc3)C2C(=O)N1c1ccccc1 (stereo partly specified)	0.7	.	.	.	.	.	.	.
O=c1c2ccccc2[nH]c2ccc(F)cc12	0.61	10*	14*	-3	10	7	8.8*	3
CC(C(=O)N1CCN(C(=O)OC(C)(C)C)CC1)n1cc(CCCN=C(NC(=O)OC(C)(C)C)NC(=O)OC(C)(C)C)nn1 (stereo unspecified)	0.68	.	.	.	.	.	.	.
Cc1ccc(S(=O)(=O)N2C(c3ccc(Cl)cc3)CC=C(C(=O)O)C2c2ccc(F)cc2)cc1 (stereo unspecified)	0.68	.	.	.	.	.	.	.
CC[C@]12C(=O)N(C)CC(C3C(=O)N(Cc4ccccc4)C(=O)C31)N2C(=O)c1ccc(C(C)(C)C)cc1 (stereo partly specified)	0.68	.	.	.	.	.	.	.
Cc1ccc(N2CC(NS(=O)(=O)c3cccs3)CC2=O)cc1 (stereo unspecified)	0.63	98*	98*	-1	4	0	2	3
O=[N+]([O-])c1ccc(NC(c2ccccc2)c2ccc3cccnc3c2O)cc1 (stereo unspecified)	0.74	.	.	3	7	.	.	.
CCCCc1ccc(NC(=O)CSc2nc3ncccc3[nH]2)cc1	0.66	2	4	-10	5	.	.	.
COc1ccc(SCCN2CCC(O)CCC2=O)cc1 (stereo unspecified)	0.66	.	.	.	.	.	.	.
COc1cc(NS(=O)(=O)c2ccc(NC(=O)c3ccco3)cc2)nc(OC)n1	0.71	4	63*	-2	1	0	1	-3
O=C(CSc1nc2ccccc2o1)Nc1ccc(N2CCOCC2)cc1	0.56	13*	13*	-11	10	15*	9.7*	12
Cn1ccnc1SCC(=O)c1ccc(Cl)cc1	0.68	35*	82*	-3	-1	0	0	-5
CC(=O)NN1C(=O)c2ccccc2NC1c1ccc([N+](=O)[O-])o1 (stereo unspecified)	0.6	15*	18*	-10	4	79*	5.9*	30*
COc1ccc(-c2nc(C(N)=O)c3[nH]c(=O)n(-c4ccccc4OC)c3n2)c(OC)c1	0.77	18*	43*	3	-1	-2	-2	-4
O=C(Nc1ccc2oc(-c3ccccc3)nc2c1)c1cc(-n2cnnc2)ccc1Cl	0.69	65*	95*	1	1	4	-1	-2
